# Reference: PubChem BioAssay
# Unmarked numbers belong to inactive results. For some of these results: Results with a measured potency or affinity are listed apart. The source made the active and inactive calls. Unless noted, how the calls were made is not given here.
# What was measured:
# [1] = antimalarial activity against Dd2 strain (AID 2302;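 active means growth inhibition above 50% at the single 2 µM test dose, taken to imply half-maximal potency below 2 µM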;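 further: 0% = DMSO untreated growth and 100% = chloroquine plus artemisinin killed control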); settings: P. falciparum Dd2 in RBCs, LDH growth readout, 72 h; at 2 µM; active compounds read high
# [2] = human hepatoma cell viability loss – ATP luminescence, cytotoxicity control for P. falciparum antimalarial project, primary screen (AID 2303;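 active means inhibition above 50%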;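 further: 0% = DMSO wells and 100% = digitonin-killed cells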); settings: HepG2 viability, 24-48 h, at 10 µM, active compounds read high
# [3] = molecular target: L-lactate dehydrogenase (Plasmodium falciparum (isolate CDC / Honduras)) (UniProt Q27743); experiment: PfLDH activity inhibition – cell lysate, 3D7 strain, counter-screen for P. falciparum growth inhibition project (AID 2304);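 further: 0% = vehicle and 100% = reference inhibitor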; settings: P. falciparum 3D7 crude extract, LDH APAD/NBT absorbance; at 2 µM; active compounds read high
# Chain of L-lactate dehydrogenase (Plasmodium falciparum (isolate CDC / Honduras)) (Q27743 whole entry, looked up): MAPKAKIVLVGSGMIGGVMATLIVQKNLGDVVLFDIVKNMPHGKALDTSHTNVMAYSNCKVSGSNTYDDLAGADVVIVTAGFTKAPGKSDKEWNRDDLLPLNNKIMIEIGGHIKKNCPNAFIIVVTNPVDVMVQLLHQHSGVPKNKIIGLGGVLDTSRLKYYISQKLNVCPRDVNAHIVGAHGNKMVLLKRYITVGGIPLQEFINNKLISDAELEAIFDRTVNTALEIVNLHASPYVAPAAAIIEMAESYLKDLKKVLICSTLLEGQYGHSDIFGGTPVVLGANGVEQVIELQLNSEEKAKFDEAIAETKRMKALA
# [4] = inhibition of 3D7 malaria parasite growth – strain 3D7 (AID 2306);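 further: 0% = DMSO wells and 100% = chloroquine plus artemisinin control wells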; settings: P. falciparum 3D7 erythrocytic growth, LDH absorbance, 72 h; at 2 µM; active compounds read high
# [5] = molecular target: Calcium-dependent protein kinase 1 (Plasmodium falciparum (isolate 3D7)) (UniProt P62344); experiment: PfCDPK1 kinase inhibitors, biochemical, TCAMS library (AID 1159585; cut-off not given, nearly all actives have IC50 up to about 0.98 µM;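 further: inhibitors leave more ATP so luminescence rises with inhibition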); settings: recombinant PfCDPK1, Kinase-Glo ATP depletion luminescence
# Chain of Calcium-dependent protein kinase 1 (Plasmodium falciparum (isolate 3D7)) (P62344 whole entry, looked up): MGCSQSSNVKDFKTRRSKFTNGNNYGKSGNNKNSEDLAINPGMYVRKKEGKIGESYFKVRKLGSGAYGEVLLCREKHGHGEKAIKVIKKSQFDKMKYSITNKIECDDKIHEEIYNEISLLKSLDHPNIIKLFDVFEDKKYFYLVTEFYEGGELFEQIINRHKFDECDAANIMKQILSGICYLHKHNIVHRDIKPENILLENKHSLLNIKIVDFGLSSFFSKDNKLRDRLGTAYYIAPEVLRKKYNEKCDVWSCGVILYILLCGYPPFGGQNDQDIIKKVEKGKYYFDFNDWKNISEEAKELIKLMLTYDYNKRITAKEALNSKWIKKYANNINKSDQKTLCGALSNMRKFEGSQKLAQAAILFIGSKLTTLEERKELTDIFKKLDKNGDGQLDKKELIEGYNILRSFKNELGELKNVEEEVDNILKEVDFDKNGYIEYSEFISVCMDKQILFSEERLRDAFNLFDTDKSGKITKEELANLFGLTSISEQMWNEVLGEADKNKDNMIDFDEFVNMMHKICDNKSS
# [6] = molecular target: Plasmodium falciparum protein kinase 6 (PK6, PF3D7_1337100) (UniProt Q8IDW1); experiment: PfPK6 kinase inhibitors, biochemical, TCAMS library (AID 1159586); settings: recombinant PfPK6, Kinase-Glo ATP depletion luminescence
# Chain of Plasmodium falciparum protein kinase 6 (PK6, PF3D7_1337100) (Q8IDW1 1-305): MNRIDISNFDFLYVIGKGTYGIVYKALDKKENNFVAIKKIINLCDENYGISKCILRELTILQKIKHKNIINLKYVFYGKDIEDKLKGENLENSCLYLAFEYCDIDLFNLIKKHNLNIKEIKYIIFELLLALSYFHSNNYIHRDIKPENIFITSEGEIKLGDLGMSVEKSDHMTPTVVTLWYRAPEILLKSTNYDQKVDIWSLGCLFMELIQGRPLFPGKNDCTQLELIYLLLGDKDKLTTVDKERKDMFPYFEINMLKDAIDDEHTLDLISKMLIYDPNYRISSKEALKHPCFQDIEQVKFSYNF
# [7] = molecular target: Protein kinase 7 (PK7), Plasmodium falciparum 3D7 (PF3D7_0213400) (UniProt Q7YTF7); experiment: inhibition of Plasmodium PK7 catalytic activity – biochemical, TCAMS antimalarial set, Kinase-Glo luminescence (AID 1159587); settings: recombinant PfPK7, Kinase-Glo ATP depletion luminescence
# Chain of Protein kinase 7 (PK7), Plasmodium falciparum 3D7 (PF3D7_0213400) (Q7YTF7 1-343): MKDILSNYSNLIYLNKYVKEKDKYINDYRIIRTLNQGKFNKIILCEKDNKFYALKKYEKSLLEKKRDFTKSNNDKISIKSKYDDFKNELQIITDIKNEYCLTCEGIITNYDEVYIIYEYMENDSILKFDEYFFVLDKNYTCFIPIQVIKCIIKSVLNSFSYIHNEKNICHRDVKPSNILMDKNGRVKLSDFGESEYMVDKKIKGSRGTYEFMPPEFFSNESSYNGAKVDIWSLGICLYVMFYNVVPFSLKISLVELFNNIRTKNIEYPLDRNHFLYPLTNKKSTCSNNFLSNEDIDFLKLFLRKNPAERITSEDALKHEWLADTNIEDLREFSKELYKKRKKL
# [8] = molecular target: Calcium-dependent protein kinase 4 (Plasmodium falciparum (isolate 3D7)) (UniProt Q8IBS5); experiment: PfCDPK4 kinase inhibitors, biochemical, TCAMS library (AID 1159588; cut-off not given, nearly all actives have IC50 up to about 0.91 µM); settings: recombinant PfCDPK4, Kinase-Glo ATP depletion luminescence
# Chain of Calcium-dependent protein kinase 4 (Plasmodium falciparum (isolate 3D7)) (Q8IBS5 whole entry, looked up): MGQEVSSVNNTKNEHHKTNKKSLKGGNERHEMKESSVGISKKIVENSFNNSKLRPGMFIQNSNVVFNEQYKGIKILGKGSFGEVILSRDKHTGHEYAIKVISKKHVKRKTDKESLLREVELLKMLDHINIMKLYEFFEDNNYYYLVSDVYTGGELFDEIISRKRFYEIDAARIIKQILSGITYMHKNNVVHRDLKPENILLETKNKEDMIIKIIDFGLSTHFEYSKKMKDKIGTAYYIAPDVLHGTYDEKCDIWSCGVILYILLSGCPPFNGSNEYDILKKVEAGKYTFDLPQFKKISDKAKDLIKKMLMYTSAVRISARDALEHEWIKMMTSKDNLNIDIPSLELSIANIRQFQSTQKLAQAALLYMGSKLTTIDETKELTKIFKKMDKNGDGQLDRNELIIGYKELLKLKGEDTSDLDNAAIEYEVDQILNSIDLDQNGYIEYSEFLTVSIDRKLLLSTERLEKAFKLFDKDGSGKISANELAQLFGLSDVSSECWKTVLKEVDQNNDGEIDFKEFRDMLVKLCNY
SMILES,growth inhibition [1],inhibition [2],inhibition [3] [%],growth inhibition [4],outcome [5],outcome [6],outcome [7],outcome [8]
CC1(C)N=C(N)N=C(N)N1c1cc(Cl)c(Cl)c(Cl)c1,31%,68% (active),-7,93% (active),inactive,inactive,inactive,inactive
O=C(Nc1ccc(C2=NC3CCCCC3N2)cc1)Nc1ccc(C2=NC3CCCCC3N2)cc1 (centres undefined),76% (active),7%,0,88% (active),inactive,inactive,inactive,inactive
Cc1ccc(NC(=O)c2ccc(CN3CCCN(Cc4cccc(O)c4)CC3)cc2)cc1,31%,39%,-5,90% (active),inactive,inactive,inactive,inactive
COc1cc(C(=O)N2CCOC(CCN3CCC(Cc4ccc(F)cc4)CC3)(c3ccc(Cl)c(Cl)c3)C2)cc(OC)c1OC (centres undefined),58% (active),44%,-5,88% (active),inactive,inactive,inactive,inactive
CC1(C)N=C(N)N=C(N)N1OCc1cc(Cl)cc2c1OCOC2,64% (active),65% (active),-1,95% (active),inactive,inactive,inactive,inactive
Cc1cccc2[nH]c(-c3ccc(-c4cccc(NC(=O)c5cnccc5C(F)(F)F)c4)cc3)nc12,13%,25%,0,84% (active),inactive,inactive,inactive,inactive
Clc1ccc(CNCC2CCN(CC3CCCCC3)CC2)cc1Cl,6%,18%,4,92% (active),inactive,inactive,inactive,inactive
O=C(NCc1ccc(F)cc1)Nc1ccc(-c2cccc(-c3nc4ccc(C(F)(F)F)cc4[nH]3)c2)cc1,92% (active),41%,3,101% (active),inactive,inactive,inactive,inactive
O=C(Nc1ccc(-c2nc3ccccc3[nH]2)cc1)C1CCCN(CC2CC2)C1 (centres undefined),8%,6%,0,89% (active),inactive,inactive,inactive,inactive
COc1ccc(-c2ccc(NC(=O)c3cccc(Cl)c3)cc2)cc1CN(C)CCN(C)C,35%,22%,-3,100% (active),inactive,inactive,inactive,inactive
Oc1ccc(CCNc2nc(NCc3ccccc3Oc3ccc(C(F)(F)F)cc3)nc(N3CCNCC3)n2)cc1,2%,26%,0,86% (active),inactive,inactive,inactive,inactive
CC(=O)N1CCN(c2ccc(NC(=O)c3oc(-c4ccccc4)nc3C(F)(F)F)cn2)CC1,93% (active),-6%,-2,92% (active),inactive,inactive,inactive,inactive
O=C(NCc1ccc(C(F)(F)F)cc1)c1cccc(-c2nnc(-c3cccc(-c4cncnc4)c3)o2)c1,79% (active),13%,-2,96% (active),inactive,inactive,inactive,inactive
CC(C)n1ncc2c(C(=O)N3CCCC4CCCCC43)cc(C3CC3)nc21 (centres undefined),92% (active),7%,2,99% (active),inactive,inactive,inactive,inactive
COc1ccccc1NC(=O)Nc1cccc(-c2cccc(-c3nc4ccc(C(F)(F)F)cc4[nH]3)c2)c1,97% (active),21%,5,101% (active),inactive,inactive,inactive,inactive
O=C(Nc1ccc2c(c1)CN(Cc1ccc(N3CCCC3)o1)CCC2)c1ccoc1,76% (active),4%,-3,89% (active),inactive,inactive,inactive,inactive
O=C(Nc1ccc(I)cc1)N1CCc2sccc2C1CN1CCCCC1 (centres undefined),0%,33%,6,90% (active),inactive,inactive,inactive,inactive
CC1(C)N=C(N)N=C(N)N1OCCSc1ccccc1,95% (active),68% (active),3,95% (active),inactive,inactive,inactive,inactive
O=C(Nc1ccc(C(=O)Oc2ccc(-c3ccccc3)cc2)cc1)N[C@@H](Cc1ccc(O)cc1)C(=O)NC1CCN(Cc2ccc(O)cc2)C1 (some centres undefined),60% (active),-7%,0,94% (active),inactive,inactive,inactive,inactive
Cc1cc(C(=O)Nc2ccc3c(c2)CCN3C2CCN(Cc3cccc4cc[nH]c34)C2)no1 (centres undefined),96% (active),-1%,1,97% (active),inactive,inactive,inactive,inactive
OCC1CCN(Cc2ccc(-c3ccc(-c4nc5ccc(C(F)(F)F)cc5[nH]4)cc3)cc2)CC1,91% (active),17%,-2,100% (active),inactive,inactive,inactive,inactive
Cc1cccc2[nH]c(-c3cccc(-c4ccc(C(=O)NCCc5ccc(O)c(=O)[nH]5)cc4)c3)nc12,30%,20%,-1,85% (active),inactive,inactive,inactive,inactive
CC1CCN(C(=O)C(Cc2c[nH]c3ccccc23)NS(=O)(=O)c2ccc(Cl)cc2)CC1 (centres undefined),99% (active),-22%,-4,100% (active),inactive,inactive,inactive,inactive
